Shown are actives, neighbours in structure and some others; about 2.7% of the full set was active somewhere.
NTMT1 inh: NTMT1 methyltransferase inhibition | Q9BV86 | NTMT1 MTase-Glo SAH luminescence, purified enzyme | Potency, µM (top dose mostly 114 µM), actives largely listed as inhibitors | actives 2.5% (n = 59,000) | AID 1645870; note: nearly all actives have a fitted effect of over 65% in size
HTT promoter inh: inhibits huntingtin promoter activity. Potency, µM (highest dose often 57.5 µM), usual class: inhibitors. actives 0.93% (n = 48,000). AID 1508623. HEK293 HTT promoter firefly luciferase reporter, 24 h; note: nearly all actives have a fitted effect of over 50% in size
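Quantitative HTS used concentration series of up to 57.5 uM final on HEK293 luciferase reporter cells, 24 h at 37 degrees C. Readout was Dual-Glo firefly luminescence.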
HTT-AS promoter: activators of huntingtin-antisense promoter activity; AID 1508624; HEK293 HTT-AS promoter firefly luciferase reporter, 24 h; response scale: percent change from vehicle, -100% = no light; actives 0.24% (n = 48,000); Potency, µM (series often up to 57.5 µM), usual class: activators; note: nearly all actives have a fitted effect of over 55% in size
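Quantitative HTS used concentration series of up to 57.5 uM final on HEK293 luciferase reporter cells, 24 h at 37 degrees C. Readout was Dual-Glo firefly luminescence.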
GALC G270D up: raises human GALC G270D mutant activity in cells; P54803; 145M-Twi-hGALC-G270D cells, HMU-beta-Gal fluorescence, 48 h; Potency, µM (top dose mostly 57.5 µM), actives largely listed as activators; actives 0.1% (n = 45,000); note: nearly all actives have a fitted effect of over 65% in size
Target sequence (P54803 whole entry G286D): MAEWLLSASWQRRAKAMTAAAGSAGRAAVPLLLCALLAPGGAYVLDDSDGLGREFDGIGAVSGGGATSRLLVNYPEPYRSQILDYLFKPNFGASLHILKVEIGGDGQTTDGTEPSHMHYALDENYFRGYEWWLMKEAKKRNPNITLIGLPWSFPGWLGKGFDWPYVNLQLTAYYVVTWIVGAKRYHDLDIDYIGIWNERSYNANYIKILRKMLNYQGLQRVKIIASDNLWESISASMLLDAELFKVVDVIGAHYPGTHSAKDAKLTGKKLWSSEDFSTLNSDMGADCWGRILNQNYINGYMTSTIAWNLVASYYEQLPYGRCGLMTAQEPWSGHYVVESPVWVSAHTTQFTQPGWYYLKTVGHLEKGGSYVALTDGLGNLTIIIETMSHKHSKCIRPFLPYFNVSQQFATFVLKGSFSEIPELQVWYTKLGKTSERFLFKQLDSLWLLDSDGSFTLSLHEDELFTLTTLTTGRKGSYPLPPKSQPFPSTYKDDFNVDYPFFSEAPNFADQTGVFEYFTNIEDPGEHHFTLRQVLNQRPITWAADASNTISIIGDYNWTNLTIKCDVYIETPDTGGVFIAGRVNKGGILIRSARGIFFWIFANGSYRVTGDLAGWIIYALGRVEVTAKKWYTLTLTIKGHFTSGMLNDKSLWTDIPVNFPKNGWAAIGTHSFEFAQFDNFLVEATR
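qHTS, 1536-well; 145M-Twi-hGALC-G270D cells (WT line also made) in DMEM/F12 + 10% FBS; compound incubation on live cells; HMU-β-gal 0.1 mM final, pH 5.2, NaTC; carbonate stop; fluorescence increase = enhanced residual activity.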
Each line names hits and unclear results; the compound was inactive in the other large screens; ! = not active in a repeat. Calls come from the whole dose curve; as a rule, active = well fitted curve in the direction sought with a large enough effect; inconclusive = small, poorly fitted or top-dose-only effect, or another doubt; inactive = no such curve, though single readings can be large; an effect the other way counts as inactive or inconclusive.

Cc1ncc(Cl)cc1NCc1ccc(C(=O)N[C@@H](CC2CCCC2)C(=O)NC2CC2)s1	none (no result: HTT promoter inh, HTT-AS promoter, GALC G270D up)
Cc1ccc(-c2cc(C(=O)N(C)c3ccccc3)c3ccccc3n2)cc1C	none (no result: HTT promoter inh, HTT-AS promoter, GALC G270D up)
CCCn1c(-c2ccc(F)cc2)nc2c(NCCCCN(CC)CC)nc(C)nc21	none (no result: HTT promoter inh, HTT-AS promoter, GALC G270D up)
CN1CCN(Cc2ccc(NC(=O)Nc3ccc(Oc4cc(NC(=O)C5CC5)ncn4)cc3)cc2C(F)(F)F)CC1	NTMT1 inh inconclusive, HTT promoter inh inconclusive (no result: GALC G270D up)
COc1cccc(NC(=O)C(=O)NCC(c2ccc3c(c2)OCO3)N2CCOCC2)c1 (stereo unspecified)	HTT-AS promoter 4.5µM
CN1CCN(c2nc3c(S(=O)(=O)c4ccc(Cl)cc4)nnn3c3ccsc23)CC1	NTMT1 inh 79µM
Cc1ccc(NCc2cccn2-c2nnc(N3CCCCCC3)s2)cc1	HTT promoter inh 7.9µM
O=C(Nc1ccc(Cl)cc1)N1CCN(c2ccc3nnc(-c4ccccc4)n3n2)CC1	HTT promoter inh inconclusive
Cc1cccc(-c2nc(CN3CCCC(C(=O)NCCc4ccc(Cl)cc4)C3)c(C)o2)c1 (stereo unspecified)	HTT promoter inh 32µM
Cc1nc(-c2cccnc2)sc1C(=O)Nc1ccccc1-c1cn2c(CN3CCOCC3)csc2n1	none (no result: HTT promoter inh, HTT-AS promoter, GALC G270D up)
Cc1ccc2nc(-c3ccc(NC(=O)C(F)(F)F)cc3)sc2c1	GALC G270D up 14µM
CN1CCCN(C(=O)c2cccc(-c3ccc(C=C4C(=O)Nc5ccc(Cl)cc54)o3)c2)CC1	NTMT1 inh 7.1µM, HTT promoter inh inconclusive (no result: GALC G270D up)
Cc1ccccc1Sc1ccc(/C=C2\SC(=S)NC2=O)cc1[N+](=O)[O-]	NTMT1 inh 25µM (no result: HTT promoter inh, HTT-AS promoter, GALC G270D up)
CC(=O)N1CCCc2cc(S(=O)(=O)N3CCCC(C(=O)N4CCN(c5ccccc5)CC4)C3)ccc21 (stereo unspecified)	HTT promoter inh 11µM
COc1ccc(NC(=O)CCNS(=O)(=O)c2ccc3c(c2)CCN3C(=O)C2CC2)cc1Cl	HTT promoter inh inconclusive
CCOc1ccc(CCNC(=O)c2cc3c(s2)CCC3)cc1OCC	none (no result: HTT promoter inh, HTT-AS promoter, GALC G270D up)
Cc1cccc(NS(=O)(=O)c2ccc3c(c2)CCN3C(=O)C2CCC2)c1	HTT promoter inh 20µM
Cc1cccn2c(=O)cc(CSc3nnc(NC(=O)COc4ccccc4)s3)nc12	NTMT1 inh 40µM
Cc1cc(NS(=O)(=O)c2ccc(NC(=O)Cc3ccc4ccccc4c3)cc2)no1	none (no result: HTT promoter inh, HTT-AS promoter, GALC G270D up)
O=C(NCc1cccc(Cl)c1)c1ccc2nc(N3CCCCC3)sc2c1	HTT promoter inh inconclusive
Cc1nc2cccnc2n1-c1cccc(C(=O)N2CCN(c3ccc(Cl)cc3)CC2)c1	HTT promoter inh 10µM
COc1ccc(-c2nc(CSCC(=O)N3CCN(c4ccccc4F)CC3)c(C)o2)cc1	HTT promoter inh 28µM
C[C@@H]1C(=O)O[C@H]2[C@H]1CC[C@@]1(C)C(=O)C=C[C@](C)(O)[C@H]21	none (no result: HTT promoter inh, HTT-AS promoter, GALC G270D up)
CCN1CCN(c2nc3c(S(=O)(=O)c4ccc(C)cc4)nnn3c3ccsc23)CC1	NTMT1 inh 79µM
Cc1ccccc1-c1noc(-c2ccc(N3CCN(C)CC3)c([N+](=O)[O-])c2)n1	NTMT1 inh inconclusive, HTT promoter inh 2.2µM
Cc1ccc(-n2cc(-c3ccccc3)nc2S(=O)(=O)CC(=O)Nc2ccc(F)cc2)cc1	HTT-AS promoter 3.2µM
COc1ccc(N2CCN(C(=O)c3cccc(-n4c(C)nc5cccnc54)c3)CC2)cc1	HTT promoter inh inconclusive
CC(C)(C)c1ccc(O)c(O)c1	NTMT1 inh 4.5µM, HTT promoter inh inconclusive
CCOc1ccc(-c2nc(-c3cccc4c3CCC4NCCO)no2)cc1OCC (stereo unspecified)	none (no result: HTT promoter inh, HTT-AS promoter, GALC G270D up)
COc1ccccc1NC(=O)N1CCN(c2ccc3nnc(-c4ccc(F)cc4)n3n2)CC1	NTMT1 inh 79µM
O=C(CCl)Nc1cccc(NC2=NS(=O)(=O)c3ccccc32)c1	none (no result: HTT promoter inh, HTT-AS promoter, GALC G270D up)
COc1cc(/C=C/C=O)cc(OC)c1O[C@@H]1O[C@H](CO)[C@@H](O)[C@H](O)[C@H]1O	none (no result: HTT promoter inh, HTT-AS promoter, GALC G270D up)
N#CC1=C2SCN(C3CCCCC3)CN2C(=O)CC1c1ccc(F)cc1 (stereo unspecified)	NTMT1 inh 25µM
COc1ccc(NC(=O)Nc2nnc(C)s2)cc1	HTT-AS promoter 11µM
O=C(Nc1ccc(F)c(C(F)(F)F)c1)Nc1nc(-c2ccncc2)cs1	none (no result: HTT promoter inh, HTT-AS promoter, GALC G270D up)
CSc1ccc(/C=C/c2nc3ccccc3n2S(=O)(=O)c2ccc(F)c(C)c2)cc1	NTMT1 inh 16µM, HTT promoter inh inconclusive, HTT-AS promoter inconclusive
C=C1[C@H](OC(=O)/C=C(\C)CC)C[C@@H](C(C)C)[C@@H]2[C@H]([C@@H](C)OC(C)=O)C(=O)C[C@@H]12	none (no result: HTT promoter inh, HTT-AS promoter, GALC G270D up)
Cc1cc(C(C)(C)C)c(O)c(C(C)(C)C)c1	none
COCCNc1ccc(-c2nc(-c3ccco3)no2)cc1[N+](=O)[O-]	HTT-AS promoter inconclusive
CCN(CC)CCCCNc1nc2cc(Cl)c(Cl)cc2nc1-c1ccc(-c2cccs2)s1	NTMT1 inh 20µM!, HTT promoter inh inconclusive (no result: GALC G270D up)
O=C1NC(=O)/C(=C/c2ccc3c(c2)OCO3)S1	none (no result: HTT promoter inh, HTT-AS promoter, GALC G270D up)
Cn1nnnc1SCCNCc1cc(Br)ccc1OCc1ccccc1Cl	HTT promoter inh 28µM
COc1cc(NS(=O)(=O)c2ccc(-c3cc(C)no3)cc2)cc(OC)c1	HTT promoter inh 1.8µM
COC1=CC(=O)O/C1=C(/OC)[C@@H]1O[C@H]1c1ccccc1	none (no result: HTT promoter inh, HTT-AS promoter, GALC G270D up)
CSc1ccc(CCNc2ncnc3onc(C)c23)cc1	NTMT1 inh inconclusive, HTT promoter inh 1µM
N#CC1=C2SCN(C3CCCCC3)CN2C(=O)CC1c1c(F)cccc1Cl (stereo unspecified)	NTMT1 inh 32µM
O=c1c(-n2ccnn2)c[nH]n1-c1cc(N2CCOCC2)ncn1	NTMT1 inh 3µM! (no result: HTT promoter inh, HTT-AS promoter, GALC G270D up)
CC(=O)Nc1sc2c(c1-c1ccc(Cl)cc1)CCNC2	none (no result: HTT promoter inh, HTT-AS promoter, GALC G270D up)
O=C(CCCCc1ccc2ccccc2c1)C(F)(F)F	none (no result: HTT promoter inh, HTT-AS promoter, GALC G270D up)
Cc1ccsc1CNc1ncnc2ccc(-c3c(C)noc3C)cc12	none (no result: HTT promoter inh, HTT-AS promoter, GALC G270D up)
Cc1ccc(C(=O)NCC(c2ccc3c(c2)OCO3)N2CCN(c3ccc(F)cc3)CC2)cc1 (stereo unspecified)	HTT promoter inh 22µM
CCN(C(=O)c1cc(S(=O)(=O)N2CCc3ccccc32)cn1C)c1cccc(C)c1	NTMT1 inh 89µM, HTT promoter inh inconclusive
CCCCCCCCCCCCCCCC[N+](C)(C)CCN(Cc1ccc(OC)cc1)c1ncccn1	NTMT1 inh 25µM, HTT promoter inh inconclusive
COc1ccccc1NC(=O)c1cc2cc3ccc(OC)c(Cl)c3nc2s1	NTMT1 inh 40µM
O=C(Nc1ccccc1-c1cn2c(CN3CCNCC3)csc2n1)c1cnc2ccccc2n1	NTMT1 inh 3.5µM! (no result: GALC G270D up)

Screening data from PubChem.
